Experimental data as given in the supplement of paper PMC10849652.
About 7,900 targets were measured; listed, in parts, are those with a hit and a random draw of the rest. About 0.6% of all pairs of compound and target were hits. A number with no mark means an inactive call.

Columns and labels:
Assay in all cases: log2 fold change, soluble protein after heating vs DMSO (PISA); higher = thermal stabilisation; K562 cells, 10 uM, 30 min; active = over 0.2 and 3.5 SD of the protein, either way, in both replicates (recomputed)
[1] = compound: COC1=CC=C(C=C1)CN2C=CC3=C2C=C(C=C3)C(=O)NO
In short: (§1)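 Thermal stability values are relative to control samples and come from duplicates. They are expressed as log2 fold changes. For measurement, K562 cells (2×10^6 cells/mL) received 10 μM compound for 30 min, and aliquots were heated for 3 min over 48°C-58°C, pooled, and extracted at 4°C in PBS with 0.5% NP-40. Soluble protein, the supernatant after 21,000xg for 90 min, was quantified by TMTpro 16plex LC-MS/MS with equalised channel sums.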

filanesib = compound: CON(C)C(=O)N1N=C(c2cc(F)ccc2F)S[C@@]1(CCCN)c1ccccc1 [filanesib]
In short: as §1

zotarolimus = compound: CO[C@H]1C[C@@H]2CC[C@@H](C)[C@@](O)(O2)C(=O)C(=O)N2CCCC[C@H]2C(=O)O[C@H]([C@H](C)C[C@@H]2CC[C@H](n3cnnn3)[C@H](OC)C2)CC(=O)[C@H](C)/C=C(\C)[C@@H](O)[C@@H](OC)C(=O)[C@H](C)C[C@H](C)/C=C/C=C/C=C/1C [zotarolimus]
In short: as §1

idasanutlin = compound: COc1cc(C(=O)O)ccc1NC(=O)[C@@H]1N[C@@H](CC(C)(C)C)[C@](C#N)(c2ccc(Cl)cc2F)[C@H]1c1cccc(Cl)c1F [idasanutlin]
In short: as §1

alisertib = compound: COc1cc(Nc2ncc3c(n2)-c2ccc(Cl)cc2C(c2c(F)cccc2OC)=NC3)ccc1C(=O)O [alisertib]
In short: as §1

[2] = compound: COc1cc2nc(-c3cc(F)ccc3O)nc(N[C@@H]3CNC[C@H]3C(C)(C)O)c2cc1OC
In short: as §1

[3] = compound: COc1cccc2cc(-c3nc([C@H]4CC[C@H](C(=O)O)CC4)n4ncnc(N)c34)[nH]c12
In short: as §1

lapatinib = compound: CS(=O)(=O)CCNCc1ccc(-c2ccc3ncnc(Nc4ccc(OCc5cccc(F)c5)c(Cl)c4)c3c2)o1 [lapatinib]
In short: as §1

pictilisib = compound: CS(=O)(=O)N1CCN(Cc2cc3nc(-c4cccc5[nH]ncc45)nc(N4CCOCC4)c3s2)CC1 [pictilisib]
In short: as §1

gefitinib = compound: COc1cc2ncnc(Nc3ccc(F)c(Cl)c3)c2cc1OCCCN1CCOCC1 [gefitinib]
In short: as §1

UniProt P05114, sequence (P05114 whole entry, looked up): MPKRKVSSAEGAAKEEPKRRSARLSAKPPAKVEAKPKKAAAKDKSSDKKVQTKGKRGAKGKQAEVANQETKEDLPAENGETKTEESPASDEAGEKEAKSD
UniProt Q9H4G4, sequence (Q9H4G4 whole entry, looked up): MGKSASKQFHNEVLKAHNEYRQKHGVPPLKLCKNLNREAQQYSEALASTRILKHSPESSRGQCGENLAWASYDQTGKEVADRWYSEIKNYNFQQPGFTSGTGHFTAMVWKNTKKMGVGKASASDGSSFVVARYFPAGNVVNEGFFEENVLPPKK
UniProt O43524, sequence (O43524 whole entry, looked up): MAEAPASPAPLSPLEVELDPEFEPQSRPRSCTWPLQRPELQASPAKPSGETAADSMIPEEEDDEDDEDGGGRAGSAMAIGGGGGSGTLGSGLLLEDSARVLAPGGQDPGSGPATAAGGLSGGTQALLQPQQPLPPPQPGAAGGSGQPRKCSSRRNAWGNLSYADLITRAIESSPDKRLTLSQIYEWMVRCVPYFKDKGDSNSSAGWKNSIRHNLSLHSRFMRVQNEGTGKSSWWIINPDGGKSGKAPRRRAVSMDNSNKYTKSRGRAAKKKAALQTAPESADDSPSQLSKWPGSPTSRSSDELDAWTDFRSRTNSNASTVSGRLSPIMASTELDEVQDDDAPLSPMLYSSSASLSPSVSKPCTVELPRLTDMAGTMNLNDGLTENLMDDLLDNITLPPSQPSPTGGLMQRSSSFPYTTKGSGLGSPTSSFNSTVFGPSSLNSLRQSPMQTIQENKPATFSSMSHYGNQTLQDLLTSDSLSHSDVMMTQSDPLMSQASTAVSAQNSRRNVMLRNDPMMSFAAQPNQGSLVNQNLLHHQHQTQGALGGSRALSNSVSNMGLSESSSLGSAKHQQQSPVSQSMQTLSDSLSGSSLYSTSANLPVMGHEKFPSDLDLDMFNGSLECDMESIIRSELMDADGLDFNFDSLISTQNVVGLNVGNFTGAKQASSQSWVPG
UniProt Q70Z53, sequence (Q70Z53 whole entry, looked up): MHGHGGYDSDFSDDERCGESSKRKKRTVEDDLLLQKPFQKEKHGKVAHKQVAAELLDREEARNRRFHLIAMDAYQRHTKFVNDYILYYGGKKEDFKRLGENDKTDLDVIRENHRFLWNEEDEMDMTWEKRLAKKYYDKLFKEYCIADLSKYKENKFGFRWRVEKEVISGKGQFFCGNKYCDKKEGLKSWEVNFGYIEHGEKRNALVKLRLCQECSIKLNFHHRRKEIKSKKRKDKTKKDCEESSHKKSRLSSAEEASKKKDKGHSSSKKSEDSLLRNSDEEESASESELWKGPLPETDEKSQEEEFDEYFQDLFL
UniProt P51570, sequence (P51570 whole entry, looked up): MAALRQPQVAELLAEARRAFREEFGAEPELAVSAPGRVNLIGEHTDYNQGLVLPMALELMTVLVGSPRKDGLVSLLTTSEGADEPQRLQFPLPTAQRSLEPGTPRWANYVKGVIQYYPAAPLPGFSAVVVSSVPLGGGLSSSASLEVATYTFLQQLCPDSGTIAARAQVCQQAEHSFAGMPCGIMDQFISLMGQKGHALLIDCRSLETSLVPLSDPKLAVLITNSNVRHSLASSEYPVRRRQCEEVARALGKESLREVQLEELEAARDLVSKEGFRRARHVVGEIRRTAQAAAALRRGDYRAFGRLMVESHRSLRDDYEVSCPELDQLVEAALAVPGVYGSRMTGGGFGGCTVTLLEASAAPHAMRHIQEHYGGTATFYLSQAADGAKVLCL
UniProt Q9NRD1, sequence (Q9NRD1 whole entry, looked up): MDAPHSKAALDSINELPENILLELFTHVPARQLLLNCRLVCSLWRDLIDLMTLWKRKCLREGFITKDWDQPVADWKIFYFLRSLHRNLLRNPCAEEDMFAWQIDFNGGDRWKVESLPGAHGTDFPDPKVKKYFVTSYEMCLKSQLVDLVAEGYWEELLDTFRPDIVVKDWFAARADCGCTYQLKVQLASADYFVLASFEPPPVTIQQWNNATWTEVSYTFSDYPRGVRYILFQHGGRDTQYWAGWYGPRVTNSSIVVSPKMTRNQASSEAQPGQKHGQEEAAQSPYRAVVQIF
UniProt Q9P2D3, sequence (Q9P2D3 whole entry, looked up): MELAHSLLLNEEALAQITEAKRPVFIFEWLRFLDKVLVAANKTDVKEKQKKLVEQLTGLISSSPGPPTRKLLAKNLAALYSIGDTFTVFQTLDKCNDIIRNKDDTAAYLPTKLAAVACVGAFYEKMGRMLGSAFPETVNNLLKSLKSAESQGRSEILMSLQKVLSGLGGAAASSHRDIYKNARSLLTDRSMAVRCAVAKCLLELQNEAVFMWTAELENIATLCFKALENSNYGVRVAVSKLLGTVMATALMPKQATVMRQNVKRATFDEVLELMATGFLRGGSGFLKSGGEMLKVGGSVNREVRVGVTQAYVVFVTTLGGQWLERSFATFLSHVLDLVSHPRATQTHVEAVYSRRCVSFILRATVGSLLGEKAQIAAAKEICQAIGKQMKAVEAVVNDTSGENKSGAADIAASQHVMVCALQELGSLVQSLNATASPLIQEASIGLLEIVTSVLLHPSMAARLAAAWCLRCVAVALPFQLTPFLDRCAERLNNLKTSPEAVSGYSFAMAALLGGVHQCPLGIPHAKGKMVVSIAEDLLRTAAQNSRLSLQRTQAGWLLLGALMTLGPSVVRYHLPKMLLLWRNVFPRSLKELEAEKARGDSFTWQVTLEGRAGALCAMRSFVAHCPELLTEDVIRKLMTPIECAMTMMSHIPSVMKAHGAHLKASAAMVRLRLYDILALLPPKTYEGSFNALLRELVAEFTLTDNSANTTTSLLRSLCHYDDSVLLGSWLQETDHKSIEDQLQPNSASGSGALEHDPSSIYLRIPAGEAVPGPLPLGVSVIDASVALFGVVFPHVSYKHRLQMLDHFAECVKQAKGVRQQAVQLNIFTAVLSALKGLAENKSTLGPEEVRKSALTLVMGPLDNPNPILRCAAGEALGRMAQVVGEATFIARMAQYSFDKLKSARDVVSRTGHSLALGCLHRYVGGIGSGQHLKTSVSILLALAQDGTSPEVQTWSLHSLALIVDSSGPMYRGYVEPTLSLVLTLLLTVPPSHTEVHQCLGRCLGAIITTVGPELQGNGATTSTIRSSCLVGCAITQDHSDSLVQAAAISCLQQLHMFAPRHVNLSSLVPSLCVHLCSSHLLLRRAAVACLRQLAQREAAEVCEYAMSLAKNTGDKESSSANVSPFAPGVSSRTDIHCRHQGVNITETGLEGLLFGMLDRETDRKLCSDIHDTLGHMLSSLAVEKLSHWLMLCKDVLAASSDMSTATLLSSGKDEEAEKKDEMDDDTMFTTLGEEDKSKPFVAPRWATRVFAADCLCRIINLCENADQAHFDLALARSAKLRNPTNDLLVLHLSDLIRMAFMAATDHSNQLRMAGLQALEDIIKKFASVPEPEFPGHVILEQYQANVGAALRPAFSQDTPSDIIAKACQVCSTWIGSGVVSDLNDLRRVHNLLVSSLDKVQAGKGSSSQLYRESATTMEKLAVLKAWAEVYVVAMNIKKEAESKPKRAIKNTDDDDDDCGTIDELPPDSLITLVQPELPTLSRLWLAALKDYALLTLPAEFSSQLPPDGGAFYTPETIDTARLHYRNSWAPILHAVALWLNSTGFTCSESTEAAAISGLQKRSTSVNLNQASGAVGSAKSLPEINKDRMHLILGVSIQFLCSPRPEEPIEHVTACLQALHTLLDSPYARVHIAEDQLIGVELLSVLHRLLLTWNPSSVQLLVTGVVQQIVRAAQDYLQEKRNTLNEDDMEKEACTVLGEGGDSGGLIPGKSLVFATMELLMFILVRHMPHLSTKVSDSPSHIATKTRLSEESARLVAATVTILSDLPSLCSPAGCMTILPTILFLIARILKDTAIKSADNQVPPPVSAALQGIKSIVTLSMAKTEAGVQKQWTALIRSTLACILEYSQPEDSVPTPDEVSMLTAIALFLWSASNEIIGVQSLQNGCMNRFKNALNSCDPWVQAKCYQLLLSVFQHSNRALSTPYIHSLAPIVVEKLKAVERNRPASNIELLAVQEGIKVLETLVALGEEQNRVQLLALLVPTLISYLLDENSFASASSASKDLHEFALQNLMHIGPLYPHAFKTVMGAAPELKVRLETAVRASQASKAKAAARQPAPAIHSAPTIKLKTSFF
UniProt Q53FT3, sequence (Q53FT3 whole entry, looked up): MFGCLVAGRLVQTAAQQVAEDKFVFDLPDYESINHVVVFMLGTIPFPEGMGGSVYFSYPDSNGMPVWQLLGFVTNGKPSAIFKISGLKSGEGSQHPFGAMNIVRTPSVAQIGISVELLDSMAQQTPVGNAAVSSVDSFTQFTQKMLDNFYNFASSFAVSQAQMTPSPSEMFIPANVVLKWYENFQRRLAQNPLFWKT
UniProt Q7Z4V5, sequence (Q7Z4V5 whole entry, looked up): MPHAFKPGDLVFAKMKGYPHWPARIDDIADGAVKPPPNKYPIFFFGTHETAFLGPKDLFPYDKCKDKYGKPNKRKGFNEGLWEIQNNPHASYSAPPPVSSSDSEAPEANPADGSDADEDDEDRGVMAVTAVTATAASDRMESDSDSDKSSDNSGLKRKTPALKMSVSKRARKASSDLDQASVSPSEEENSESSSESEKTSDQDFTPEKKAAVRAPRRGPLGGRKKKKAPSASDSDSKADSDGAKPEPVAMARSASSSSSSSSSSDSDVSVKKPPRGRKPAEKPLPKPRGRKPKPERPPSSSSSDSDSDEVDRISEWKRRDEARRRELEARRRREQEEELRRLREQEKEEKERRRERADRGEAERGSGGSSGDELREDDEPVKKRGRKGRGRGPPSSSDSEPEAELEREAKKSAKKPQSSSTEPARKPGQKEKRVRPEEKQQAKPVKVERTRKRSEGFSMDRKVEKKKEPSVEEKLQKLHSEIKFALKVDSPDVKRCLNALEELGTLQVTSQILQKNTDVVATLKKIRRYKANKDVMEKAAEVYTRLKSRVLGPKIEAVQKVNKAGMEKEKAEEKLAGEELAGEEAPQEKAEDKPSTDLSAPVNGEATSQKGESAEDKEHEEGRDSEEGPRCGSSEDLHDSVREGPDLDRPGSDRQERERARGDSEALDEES
UniProt P60520, sequence (P60520 whole entry, looked up): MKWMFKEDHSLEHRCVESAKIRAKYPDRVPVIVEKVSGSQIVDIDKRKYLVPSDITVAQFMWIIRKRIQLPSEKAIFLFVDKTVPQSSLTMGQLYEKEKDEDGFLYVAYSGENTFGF

Target | log2 fold change [1] | log2 fold change (filanesib) | log2 fold change (zotarolimus) | log2 fold change (idasanutlin) | log2 fold change (alisertib) | log2 fold change [2] | log2 fold change [3] | log2 fold change (lapatinib) | log2 fold change (pictilisib) | log2 fold change (gefitinib)
FOXO3 (UniProt O43524) | 0.027 | -0.069 | 0.083 | 0.154 | 0.149 | -0.067 | -0.068 | -0.106 | -0.09 | –
HDAC6 (UniProt Q9UBN7) | 0.676 (active) | 0.006 | 0.008 | -0.055 | -0.097 | 0.028 | -0.027 | 0.016 | 0.062 | 0.043
FARS2 (UniProt O95363) | -0.171 | -0.122 | -0.049 | -0.076 | 0.137 | 0.033 | 0.113 | -0.061 | 0.071 | -0.114
GLIPR2 (UniProt Q9H4G4) | 0 | -0.147 | 0.024 | 0.096 | -0.031 | -0.239 | -0.036 | 0.103 | -0.011 | –
FKBP3 (UniProt Q00688) | 0.219 | -0.04 | 0.354 (active) | -0.015 | -0.052 | 0.047 | 0 | -0.029 | 0.004 | -0.023
FBXO6 (UniProt Q9NRD1) | -0.016 | 0.008 | 0.044 | -0.17 | -0.043 | 0.022 | 0.038 | 0.026 | -0.091 | 0.059
GLUD1 (UniProt P00367) | -0.012 | -0.118 | -0.007 | -0.047 | -0.039 | -0.001 | 0.057 | 0.178 | 0.367 (active) | 0.076
HIKESHI (UniProt Q53FT3) | -0.051 | -0.063 | 0.026 | -0.05 | -0.076 | 0.067 | 0.009 | -0.021 | -0.004 | 0.011
HMGN1 (UniProt P05114) | 0.01 | 0.044 | -0.034 | 0.026 | -0.04 | 0.059 | 0.026 | -0.09 | -0.003 | -0.07
FECH isoform 2 (UniProt P22830) | 0.159 | -0.188 | 0.082 | -0.127 | -0.185 | 0.363 | 0.062 | 0.269 | 0.396 | 0.153
GABARAPL2 (UniProt P60520) | 0.185 | -0.01 | -0.036 | -0.072 | 0.016 | 0.033 | 0 | -0.006 | -0.059 | -0.014
HDGFL2 (UniProt Q7Z4V5) | 0.032 | 0.056 | -0.025 | 0.012 | -0.051 | -0.013 | 0.04 | -0.019 | -0.004 | 0.025
FRA10AC1 isoform 3 (UniProt Q70Z53) | -0.022 | 0.179 | -0.049 | -0.319 | -0.033 | 0.068 | -0.005 | -0.064 | -0.11 | 0
HHEX (UniProt Q03014) | 0.178 | -0.007 | -0.102 | 0.035 | 0.002 | -0.04 | 0.053 | -0.004 | -0.012 | -0.016
GALK1 isoform 2 (UniProt P51570) | -0.023 | -0.201 | 0.012 | -0.106 | -0.125 | -0.049 | 0.036 | 0.147 | -0.05 | -0.005
GLA (UniProt P06280) | 0.033 | -0.048 | -0.003 | 0.06 | -0.089 | 0.018 | 0.01 | -0.026 | -0.06 | -0.011
HP1BP3 (UniProt Q5SSJ5) | 0.041 | 0.145 | -0.003 | 0.095 | -0.069 | -0.053 | -0.024 | 0.044 | 0.04 | 0.154
GAB2 (UniProt Q9UQC2) | 0.044 | -0.053 | -0.145 | 0.084 | 0.007 | -0.526 | -0.236 | 0.033 | -0.348 | –
FUT8 (UniProt Q9BYC5) | -0.156 | -0.043 | -0.019 | -0.066 | 0.022 | – | -0.03 | – | -0.032 | 0.084
FIBP (UniProt O43427) | 0.083 | -0.051 | -0.047 | 0.03 | 0.016 | 0.042 | -0.084 | 0.008 | 0.185 | –
GLYR1 (UniProt Q49A26) | -0.024 | 0.125 | -0.04 | 0 | 0.071 | -0.092 | -0.07 | 0.169 | -0.228 | 0.113
HADHA (UniProt P40939) | 0.267 | 0.082 | 0.081 | -0.321 | -0.035 | 0.155 | -0.088 | 0.148 | 0.425 | 0.209
HEATR5B (UniProt Q9P2D3) | -0.006 | -0.005 | -0.071 | 0 | 0.006 | 0.039 | 0.033 | 0.018 | -0.065 | -0.045
GTPBP6 (UniProt O43824) | -0.105 | 0.049 | 0.061 | 0.018 | -0.217 | – | 0 | – | -0.012 | -0.146
HIST2H2BF isoform 2 (UniProt Q5QNW6) | 0.062 | 0.248 | -0.163 | 0.437 | 0.081 | -0.112 | -0.314 | 0.047 | -0.137 | 0.053
GSTM4 (UniProt Q03013) | 0.027 | 0.103 | 0.084 | 0.031 | 0.061 | 0.084 | 0.068 | 0.031 | 0.022 | -0.056
